The whole screen tested about 210,000 compounds, of which about 5,900 (2.8%) were called active. Not shown: some 5% with an inconclusive outcome. The list comes from a sample in which actives are over-represented; it also holds similar structures and randomly drawn compounds. Where a call stands in place of a potency, no number is given. Values without a mark were called inactive. The call rests on the fitted dose curve; in most records, active means well fitted activation curve with a large enough effect; inconclusive means small, poorly fitted or top-dose-only effect; inactive means no such curve, though single readings can be large or run the other way.
Potency means the concentration at half of the fitted maximal effect.

The nature of the test: qHTS Assay for Enhancers of SMN2 Splice Variant Expression. Further: nearly all actives have a fitted effect of over 55% in size. The following applies: HEK293 SMN2-luciferase splicing reporter, luminescence, 30-36 h; series mostly up to 46.1 µM. The text has this:
NIH Chemical Genomics Center [NCGC] NIH Molecular Libraries Probe Production centers Network [MLPCN] MLPCN Grant: R03 MH084179-01 Assay Submitter (PI): Elliot Androphy NCGC Assay Overview: Spinal muscular atrophy (SMA) is caused by insufficient levels of the survival motor neuron protein SMN. The SMN locus on chromosome 5q13 contains two inverted copies of SMN called SMN1 and SMN2 which are 99% identical at the amino acid level. SMN1 is a fully functional protein and SMN2 skips exon 7 90% of the time. Skipping of exon 7 produces non-functional protein product. 10% of the SMN2 protein includes exon 7 and is fully functional. In the SMA disease state, mutations in the SMN1 locus are the cause of the disease state. Because only 10% of SMN2 is of the fully functional form, it is not sufficient to overcome the deficiency produced by the loss of the SMN1 product. A therapy that either increase the amount of SMN2 product made or to increase the inclusion of exon 7 has been proposed for the treatment of SMA. We have designed an assay to identify small molecules that can increase the amount of functional SMN2 product by appending a luciferase reporter gene after the native SMN2 gene, such that inclusion of exon 7 in the expressed product places the luciferase sequence in frame, thus generating functional luciferase enzyme.
NCGC Assay Protocol Summary: This screen utilizes a luciferase reporter gene assay, combining the promoter and splicing based cassettes in tandem with the major portion of the native SMN2 cDNA, and then transfected into HEK293 cells. Compounds that increase luciferase signal presumably enhance expression of the functional SMN2 splice variant. Passaging media contained DMEM w/ glutamax (+phenol red) 10% FCS, 1x pen/strep, 200 ug/ml hygro, 1x sodium pyruvate. Assay media contained DMEM w/ glutamax (-phenol red) 10% FCS, 1x pen strep, 1x pyruvate Sequence, Parameter, Value, Description (1) Cells, […], 2000 cells/well, 1536 TC treated White solid bottom plate (2) Time, 10-12 hours, 37C 5% CO2 (3) Compound, 23 nl, MLSMR Library (4) Control Compound, 23 nL, Sodium butyrate st 4.5mM (final) conc (5) Time, 30-36 hours, 37C 5% CO2 (6) Reagent, 3 ul, One Glo (TM) from Promega (7) Time, 5-15 minutes, Room temp (8) Detector, Viewlux: luminescent read, 60 second integration, high speed 2x binning Keywords: Spinal muscular atrophy, SMA, SMN2, high throughput screening, MLSMR, MLPCN, NIH Roadmap, qHTS and NCGC
(qHTS replaces the single test concentration by a dilution series.)
`CC(C)Oc1ccc(NC(=O)c2cc3ccccc3o2)cc1`: the Potency is 2.51 µM (active).

`COc1cccc(C(=O)Nc2ccc(-c3cc(C(F)(F)F)nn3-c3ccccc3)cc2)c1`: the Potency result is “inactive”.

Turning to `CC(C)=CCC[C@]1(C)[C@@H](CC=C(C)C)C[C@@]2(CC=C(C)C)C(=O)[C@]1(C(=O)C(C)C)C(=O)C(CC=C(C)C)=C2O`, the Potency entry is “inactive”.

As to `N#CC(C#N)=Cc1cc(O)c(O)c([N+](=O)[O-])c1`, the Potency result was “inactive”.

For the molecule `CC[C@]1([C@H]2O[C@@H]([C@@H]3O[C@](O)(CO)[C@@H](C)C[C@H]3C)C[C@H]2C)CC[C@@H]([C@]2(C)CC[C@@]3(C[C@@H](O)[C@@H](C)[C@@H]([C@H](C)[C@H](OC)[C@H](C)C(=O)O)O3)O2)O1`, the Potency entry was “inactive”.

Take `CC(=O)Oc1ccccc1C(=O)Nc1ncc([N+](=O)[O-])s1`: the Potency was 12.6 µM (active).

In the case of `c1ccc(Cc2nn3c(Cn4cnc5ccccc54)nnc3s2)cc1`, the Potency result is “inactive”.

On to `CCCCCCCCCc1ccc(OCCOCCOCCOCCOCCOCCOCCOCCOCCO)cc1`, for which the Potency entry is “inactive”.

Take `CC(=O)c1c(O)c(C)c(O)c(Cc2c(O)c3c(c(C(=O)/C=C/c4ccccc4)c2O)OC(C)(C)C=C3)c1O`: the Potency entry is “inactive”.

As for `CC(C)(C)c1ccc(OC(=O)N2CCCCC2)cc1`, the Potency is 12.6 µM (active).

`O=C(OCC1O[C@@H](OC(=O)c2cc(O)c(O)c(O)c2)[C@@H](OC(=O)c2cc(O)c(O)c(O)c2)[C@@H](OC(=O)c2cc(O)c(O)c(O)c2)[C@@H]1OC(=O)c1cc(O)c(O)c(O)c1)c1cc(O)c(O)c(O)c1` (stereo not given in full): the Potency entry was “inactive”.

In the case of `CC(C)(C)C(O)(CCc1ccc(Cl)cc1)Cn1cncn1` (stereo not given), the Potency result is “inactive”.

Consider `CO[C@@H]1C[C@@H](C[C@H]2CC[C@H](C)[C@@H]([C@@H](C)C(=O)O)O2)O[C@]2(O[C@](C)([C@H]3CC[C@@](C)(C4OC([C@H]5O[C@@](O)(CO)[C@H](C)C[C@@H]5C)C[C@@H]4C)O3)C[C@H]2C)[C@@H]1C` (stereo not given in full), for which the Potency entry is “inactive”.

Take `O=C(Nc1cccc(OC(=O)N2CCCCC2)c1)N1CCOCC1`: the Potency result is “inactive”.

Consider `Cc1ncoc1C(=O)NCCC(c1ccccc1)c1ccccc1`, for which the Potency result was “inactive”.

For `NCC[Se][Se]CCN`, the activity change, positive = activation is -13.3% [at 9.22 µM].

As for `O=C(OCC(=O)c1cccs1)C1=COCCO1`, the Potency is 14.1 µM (active).

Take `Cn1c(=O)oc2cc(S(=O)(=O)N3CCC(C(=O)Nc4ccc(OC(F)(F)F)cc4)CC3)ccc21`: the Potency entry was “inactive”.

Take `O=C(Nc1cccc(F)c1)N1CC[C@@]2(CCCN(C(=O)Oc3ccccc3)C2)C1`: the Potency result is “inactive”.

On to `C[N+](C)(C)CCOP(=O)([O-])OC[C@H](O)CO`, for which the Potency entry is “inactive”.
